The source made the active and inactive calls.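 The calls were made as follows, unless noted: active = visual image review flags a hit and inhibition of aggregation exceeds 20%; inconclusive = visual hit but inhibition at or below 20%; inactive = no hit on visual image review.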
Key:
[1] = inhibitors of TNFa-induced NFkB p65 translocation, primary screen, imaging, HUVEC, MLSMR starter and 10KST1 sets (AID 438;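 active = inhibition above 20% together with a positive visual image hit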;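 also: compound added about 3h40 before a 20 min TNFalpha stimulation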;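 as to inhibition: signal is the nuclear over cytoplasmic p65 intensity ratio per well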); conditions: HUVEC TNFa-induced p65 nuclear translocation; cell count: measured here: nuclei count (cytotoxicity indicator), at 2.08 µM; inhibition: at 2 µM, stronger effect = higher value, 0% TNFa-plus-vehicle, 100% no-TNFa wells
[2] = inhibitors of mutant huntingtin aggregation, primary screen, imaging, exon1htt(103Q)mCFP cells, high-content imaging (AID 483); conditions: exon1htt(103Q)mCFP cell line, aggregate imaging, at 2 µM; inhibition of aggregation: stronger effect = higher value; nuclei count: measured here: cell count, toxicity;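 also: compound exposure lasted 3 days before fixation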;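 as to nuclei count: percent of the per-plate median nuclei count of sample wells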
[3] = inhibitors of E-selectin induction by TNFa, primary screen, imaging, HUVEC, immunofluorescence, MLSMR starter and 10KST1 sets (AID 487;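 active = visually confirmed hit in the image check and inhibition above 20%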;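 as to inhibition: signal is fraction of cell area covered by stained E-selectin grains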;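 as to nuclei count: 100% = median nuclei count of all wells on the same plate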); conditions: HUVEC TNFalpha-induced E-selectin immunofluorescence imaging, at 2 µM; inhibition: stronger effect = higher value; nuclei count: measured here: cell number, toxicity
[4] = molecular target: Voltage-gated potassium channel subunit beta-2 (Rattus norvegicus) (UniProt P62483); assay: KvBeta enzyme negative modulators, primary screen, biochemical, NADPH fluorescence (AID 622;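 active = fluorescence slope higher than the sample average by over 3 SD, cut at about -0.22 in these data, passing the limit was not always enough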;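 also: slope of raw intensity against log time taken from 70 to 1610 s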); conditions: recombinant KvBeta, 4-cyanobenzaldehyde reduction, at 10 µM, stronger effect = higher value
Sequence of Voltage-gated potassium channel subunit beta-2 (Rattus norvegicus) (P62483 whole entry, looked up): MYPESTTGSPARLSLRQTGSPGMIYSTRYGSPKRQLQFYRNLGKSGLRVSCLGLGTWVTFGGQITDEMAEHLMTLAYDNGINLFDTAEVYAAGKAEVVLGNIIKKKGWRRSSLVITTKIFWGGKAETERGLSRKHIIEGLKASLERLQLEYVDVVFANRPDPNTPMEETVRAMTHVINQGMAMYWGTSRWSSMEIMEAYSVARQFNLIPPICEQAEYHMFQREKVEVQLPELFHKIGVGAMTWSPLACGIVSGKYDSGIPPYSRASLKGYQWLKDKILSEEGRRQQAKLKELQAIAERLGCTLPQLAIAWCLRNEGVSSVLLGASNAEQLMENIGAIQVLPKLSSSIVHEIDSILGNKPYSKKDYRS

[5] = molecular target: Voltage-gated potassium channel subunit beta-2 (Rattus norvegicus) (UniProt P62483); assay: KvBeta positive modulators, primary screen, biochemical, NADPH fluorescence (AID 623;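 active = NADPH fluorescence slope more negative than the mean of all samples by about 3 SD, 99.7% confidence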;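 also: fluorescence intensity change per second fitted from 20 to 320 s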); conditions: Recombinant KvBeta, NADPH fluorescence decrease slope, 10 min; at 10 µM; stronger effect = lower value
[6] = molecular target: Alpha-2C adrenergic receptor (Homo sapiens) (UniProt P18825); assay: modulators of alpha2C/GIRK thallium flux, primary screen, cell-based, HEK293 alpha2C/GIRK1/2 (AID 624;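 active = fluorescence slope after compound addition differing from the mean of all screened samples at 99.7% confidence, in either direction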;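 also: slope of fluorescence ratio to pre-addition baseline per second over 15 to 24 s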); conditions: thallium flux BTC fluorescence, at 10 µM, actives lie on both sides
Sequence of Alpha-2C adrenergic receptor (Homo sapiens) (P18825 whole entry, looked up): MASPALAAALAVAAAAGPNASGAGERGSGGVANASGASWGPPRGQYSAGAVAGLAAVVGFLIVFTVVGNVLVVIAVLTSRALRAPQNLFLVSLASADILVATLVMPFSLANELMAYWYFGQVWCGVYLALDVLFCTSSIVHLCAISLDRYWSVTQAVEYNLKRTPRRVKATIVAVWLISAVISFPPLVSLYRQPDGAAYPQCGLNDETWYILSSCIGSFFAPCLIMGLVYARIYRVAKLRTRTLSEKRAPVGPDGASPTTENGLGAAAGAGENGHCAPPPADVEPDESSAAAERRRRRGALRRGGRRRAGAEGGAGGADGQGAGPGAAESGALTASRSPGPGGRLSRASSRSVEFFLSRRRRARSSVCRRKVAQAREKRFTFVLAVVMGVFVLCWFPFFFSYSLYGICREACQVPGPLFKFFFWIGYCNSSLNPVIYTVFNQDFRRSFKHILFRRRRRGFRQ

[7] = inhibitors of Sendai virus-induced IRF3 signaling, primary screen, TLR/RLR signaling modifier project, cell-based, Sendai virus stimulus, luciferase, 10K MLSCN set (AID 602276;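 active = inhibition at or above 50% at 10 µM; inactive = inhibition below 50%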;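 also: firefly luciferase from ISG56 promoter only with Renilla not read in this screen; 0% = Sendai virus plus DMSO and 100% = medium plus DMSO without virus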); conditions: HEK293 RL24 IRF3 luciferase reporter, at 10 µM, stronger effect = higher value
[8] = inhibitors of poly I:C-induced TLR3 signaling, primary screen, cell-based, poly I:C stimulus, luciferase, 10K MLSCN set (AID 602277;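 active = inhibition of the reporter signal at or above 50%; inactive = inhibition below 50%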); conditions: HEK293-TLR3 RL24 IRF3 luciferase reporter, at 10 µM, stronger effect = higher value

Row | SMILES | cell count [1] | inhibition [1] | inhibition of aggregation [2] | nuclei count [2] | inhibition [3] | nuclei count [3] | fluorescence slope [4] | NADPH fluorescence slope [5] | slope [6] | inhibition [7] | inhibition [8]
1 | Cn1cc(Cl)c(C(=O)N(Cc2ccccc2)c2ccccn2)n1 | 623 | 8.3% (inactive) | -6.5% (inactive) | 102% | -5.2% (inactive) | 117% | -0.584 (inactive) | -3.1e-06 (inactive) | 0.00695 (inactive) | -18.3% (inactive) | 0.52% (inactive)
2 | CC1=C(C(=O)NCc2ccccn2)C2(CCC(C)CC2)OC1=O (stereo not given) | 759 | -5% (inactive) | 16.1% (inactive) | 91.3% | 19.6% (inactive) | 110% | -0.521 (inactive) | -2.4e-05 (inactive) | 0.00608 (inactive) | 12.1% (inactive) | 26.9% (inactive)
3 | COCCn1nnnc1C(c1cc2ccc(OC)cc2[nH]c1=O)N1CCc2ccccc2C1 (stereo not given) | 454 | 7.5% (inactive) | -1.5% (inactive) | 86.9% | -43% (inactive) | 95.9% | -0.503 (inactive) | -1.3e-05 (inactive) | 0.00527 (inactive) | 29.3% (inactive) | 37.8% (inactive)
4 | Cc1c(N=C2SCC(=O)N2c2c(C)n(C)n(-c3ccccc3)c2=O)c(=O)n(-c2ccccc2)n1C | 592 | 4.1% (inactive) | -7.8% (inactive) | 113% | -66.8% (inactive) | 116% | -0.482 (inactive) | -3e-05 (inactive) | 0.00551 (inactive) | 2.44% (inactive) | 13.3% (inactive)
5 | O=c1[nH]c2cc3c(cc2cc1C(c1nnnn1Cc1ccccc1)N1CCCc2ccccc21)OCO3 (stereo not given) | 552 | -7.7% (inactive) | 16.5% (inactive) | 100% | 20.7% (inactive) | 108% | -0.621 (inactive) | 1.7e-05 (inactive) | 0.0031 (inactive) | 10.6% (inactive) | 15.5% (inactive)
6 | COc1cc(C2C(C#N)=C(C)NC3=C2C(=O)CC(C)(C)C3)ccc1O (stereo not given) | 422 | -1.9% (inactive) | 1% (inactive) | 103% | -15.6% (inactive) | 103% | -0.453 (inactive) | -2e-05 (inactive) | 0.00555 (inactive) | 8.2% (inactive) | 16.9% (inactive)
7 | CCOC(=O)N1CCN(Cc2nc3c(c(=O)n(C)c(=O)n3C)n2Cc2ccc(F)cc2)CC1 | 697 | 0.3% (inactive) | -1.6% (inactive) | 91.7% | -23.4% (inactive) | 123% | -0.557 (inactive) | -3.3e-05 (inactive) | 0.00745 (inactive) | 16.7% (inactive) | 39.9% (inactive)
8 | COc1cc(Nc2cc(C)nc3ncnn23)cc(OC)c1OC | 649 | -6.3% (inactive) | -4.4% (inactive) | 109% | -23.8% (inactive) | 112% | -0.56 (inactive) | 1.9e-05 (inactive) | 0.0068 (inactive) | 1.55% (inactive) | 31.7% (inactive)
9 | Cc1cc(Nc2ccccc2F)n2ncnc2n1 | 542 | 14.8% (inactive) | -3.9% (inactive) | 137% | -59.1% (inactive) | 111% | -0.566 (inactive) | -2.7e-05 (inactive) | 0.00578 (inactive) | -1.22% (inactive) | 12.8% (inactive)
10 | Cc1cccc(N(CC(=O)Nc2ccc(CC#N)cc2)S(C)(=O)=O)c1 | 487 | -15.7% (inactive) | -17.9% (inactive) | 106% | -87.9% (inactive) | 109% | -0.483 (inactive) | -2.6e-05 (inactive) | 0.00518 (inactive) | 16.7% (inactive) | 28.7% (inactive)
11 | COc1ccc(OC)c2[nH]c(=O)c(CCNC(=O)CC(C)C)cc12 | 325 | -12.8% (inactive) | 2% (inactive) | 91.9% | 62.7% (active) | 89.8% | -0.508 (inactive) | -4.7e-05 (inactive) | 0.00505 (inactive) | -1.86% (inactive) | 2.61% (inactive)
12 | Cc1ccc2nc3c(cc(C(=O)NCC4CCCO4)n3C)c(=O)n2c1 (stereo not given) | 405 | 9.7% (inactive) | 2.7% (inactive) | 111% | -25.5% (inactive) | 114% | -0.0813 (active) | -3.2e-06 (inactive) | 0.00481 (inactive) | -21.8% (inactive) | -39.8% (inactive)
13 | CCCc1[nH]nc2c1C(c1cn[nH]c1-c1ccc(F)cc1)C(C#N)=C(N)O2 (stereo not given) | 438 | -8.3% (inactive) | 11.7% (inactive) | 89.8% | -43.7% (inactive) | 137% | -0.38 (inactive) | -0.000105 (inactive) | 0.00672 (inactive) | 18.7% (inactive) | 23.5% (inactive)
14 | O=C(Nc1ccc(O)cc1)C1CCCN1S(=O)(=O)c1ccc(F)cc1 (stereo not given) | 598 | -2.1% (inactive) | -9.8% (inactive) | 90% | -33.3% (inactive) | 119% | -0.497 (inactive) | -2.5e-05 (inactive) | 0.00664 (inactive) | 8.7% (inactive) | 9.85% (inactive)
15 | NS(=O)(=O)c1ccc(NC(=O)N[C@@H](Cc2ccccc2)C(=O)O)cc1 | 292 | -0.8% (inactive) | 5.2% (inactive) | 104% | 16.6% (inactive) | 99.7% | -0.485 (inactive) | -4.3e-05 (inactive) | 0.00476 (inactive) | 10.6% (inactive) | 16.6% (inactive)
16 | Cn1c(=O)c2c(nc(NCc3ccco3)n2C/C=C/c2ccccc2)n(C)c1=O | 256 | 8.8% (inactive) | 6.1% (inactive) | 99.5% | -65.5% (inactive) | 118% | -0.637 (inactive) | 3.3e-05 (inactive) | 0.00629 (inactive) | 14.8% (inactive) | 18.9% (inactive)
17 | CC(C)(CO)NC(=O)CCCOc1ccc(Cl)cc1Cl | 397 | -4.9% (inactive) | 6.2% (inactive) | 97.4% | 35.5% (inactive) | 98.8% | -0.431 (inactive) | -2.6e-05 (inactive) | 0.00385 (inactive) | -27.2% (inactive) | -47.8% (inactive)
18 | Cn1c(=O)[nH]c(=O)c2c1nc(NCCCn1ccnc1)n2Cc1ccccc1 | 433 | 0.3% (inactive) | -7.8% (inactive) | 130% | -46.4% (inactive) | 119% | -0.603 (inactive) | -3.4e-05 (inactive) | 0.00342 (inactive) | -9.45% (inactive) | -6.06% (inactive)
19 | O=C(c1cccs1)N(Cc1ccco1)Cc1cc2ccccc2[nH]c1=O | 420 | 6.2% (inactive) | -7.1% (inactive) | 107% | -40% (inactive) | 84.3% | -0.343 (inactive) | -3.2e-05 (inactive) | 0.00483 (inactive) | -11% (inactive) | -8.09% (inactive)
20 | NC(=O)CSc1nnc(-c2cnccn2)n1-c1ccccc1 | 625 | 3.8% (inactive) | -10.7% (inactive) | 102% | 19% (inactive) | 94.9% | -0.501 (inactive) | -4.9e-05 (inactive) | 0.0054 (inactive) | 20.2% (inactive) | 20.8% (inactive)
21 | COc1ccc(C(=O)c2coc3ccc(O)c(CN4CCCCC4)c23)cc1 | 828 | -6.8% (inactive) | -9.1% (inactive) | 108% | -25.2% (inactive) | 112% | -0.597 (inactive) | -1.2e-05 (inactive) | 0.00458 (inactive) | -9.24% (inactive) | -15.8% (inactive)
22 | COC(=O)c1ccc(Oc2nc(NC(C)C)nc(N(C)C)n2)cc1 | 632 | 28.3% (inactive) | -21.7% (inactive) | 94.4% | -112% (inactive) | 106% | -0.468 (inactive) | 2.5e-05 (inactive) | 0.00595 (inactive) | -2.9% (inactive) | 15.7% (inactive)
23 | O=S(=O)(c1ccc(F)cc1)N1CCC(N2CCCC2)CC1 | 621 | 12.4% (inactive) | 5.9% (inactive) | 107% | 12.6% (inactive) | 107% | -0.537 (inactive) | -4.2e-05 (inactive) | 0.00636 (inactive) | 6.84% (inactive) | 45.9% (inactive)
24 | Cc1cc(C(=O)Nc2ccc(S(=O)(=O)Nc3onc(C)c3C)cc2)cs1 | 608 | -3% (inactive) | 15.4% (inactive) | 94.1% | -17.7% (inactive) | 105% | -0.361 (inactive) | -5e-05 (inactive) | 0.00493 (inactive) | 5.43% (inactive) | 8.03% (inactive)
25 | COc1ccccc1S(=O)(=O)Cc1ccc(C(=O)N2CCN(c3ccccn3)CC2)o1 | 624 | -4% (inactive) | 0.9% (inactive) | 106% | -53.1% (inactive) | 104% | -0.517 (inactive) | -3.4e-05 (inactive) | 0.00659 (inactive) | 20.6% (inactive) | 15.8% (inactive)

— PubChem BioAssay
